Here are results for 3 compounds from PubChem BioAssay.

Results filed as inconclusive are left out. Activity calls are given as the source filed them. Unless noted, the rule behind the calls is not given here.

A short description of experiment [1]: rapamycin-like changes in RPL19A-GFP expression – cell-based, S. cerevisiae, multiplex flow cytometry, primary screen (AID 1862; in the data active = percent of DMSO control GFP below about 86%;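 note: lower values mimic rapamycin by blocking the RPL19A rise seen in DMSO cells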). To be noted: S. cerevisiae RPL19A-GFP strain, flow cytometry fluorescence, 3 h; at 10 µM; stronger effect = lower value. In general terms: In flow cytometry, cells or beads pass a laser one at a time.
Experiment [2] can be described thus: TOR pathway GLN3 branch reporter MEP2-GFP changes – S. cerevisiae, multiplex flow cytometry, primary screen (AID 1867;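 active = GFP response, as percent of the DMSO control, above the screen-wide mean plus 3 SD, about 139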;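 note: median GFP channel fluorescence of barcode-gated MEP2-GFP cells measured by flow cytometry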). The note with it: S. cerevisiae MEP2-GFP strain, 3 h, at 10 µM, stronger effect = higher value.
Experiment [3] in a line: TOR pathway RTG branch CIT2 reporter changes – S. cerevisiae, GFP fusion, multiplex flow cytometry, primary screen (AID 1870;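 active = percent response above a set limit, the screen-wide mean plus 3 SD, cut at about 130% in these data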;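 note: barcoded CIT2-GFP strain pooled with four other GFP strains with rapamycin as positive control; median GFP fluorescence per well over plate mean of DMSO wells so 100% = DMSO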). The note with it: S. cerevisiae CIT2-GFP expression, 3 h, at 10 µM, stronger effect = higher value.
Experiment [4] can be described thus: TOR pathway LAP4-GFP level changes – S. cerevisiae, multiplex flow cytometry, primary screen (AID 1873;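 active = GFP signal, as percent of the solvent control, above the screen mean plus 3 SD, about 149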). To be noted: S. cerevisiae LAP4-GFP expression, 3 h, at 10 µM, stronger effect = higher value.
Experiment [5] in a line: yeast AGP1-GFP level changes, GLN3 branch – cell-based, multiplex flow cytometry, S. cerevisiae, primary screen (AID 1887;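 active = GFP signal above the screen-wide mean plus 3 SD, that is over about 124.5% of the solvent control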;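 note: AGP1-GFP fusion strain of S. cerevisiae within a five-strain barcoded multiplex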). To be noted: 3 h, at 10 µM, stronger effect = higher value.
Experiment [6] is described as follows: reduced mouse 2C T cell binding to pMHC/ICAM-1 vesicles – MLPCN validation set, flow cytometry, LFA-1/ICAM-1 modulator project, pilot screen (AID 2523;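 active = response below a set limit, under 55% cells CD8-positive and vesicle-bound, and CD8 cells' 90th-percentile brightness under 279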;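 for vesicle binding response: mean PE anti-B7-1 fluorescence of CD8+ cells relative to row control; 100% = QL9-loaded vesicles with DMSO vehicle in the same plate row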). The note with it: 2C mouse CD8+ T cells, at 7 µM, stronger effect = lower value; double positive events: measured here: CD8+/vesicle+ event percentage.
Experiment [7] deals with Integrin beta-1 (Homo sapiens) + Integrin alpha-4 (Homo sapiens) (UniProt P13612+P05556). The experiment can be described thus: alpha4beta1 integrin LIBS antibody binding reduction – U937 cells, HUTS-21 mAb, flow cytometry, validation set, VLA-4 allosteric modulator project, pilot screen (AID 2674;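 active = inhibition above 50%, about 3 SD of the validation set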;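 note: antibody binding induced by the VLA-4 ligand LDV present at three times its Kd; 0% = LDV ligand with antibody and no compound and 100% = antibody without LDV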). To be noted: HUTS-21 LIBS mAb binding, at 6.7 µM, stronger effect = higher value.
The nature of experiment [8]: calorie-restriction mimetic ROS inhibitors, yeast – validation compound set, pilot screen (AID 2706;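 active = superoxide response below 65% of plate, a cut near 3 SD across the whole screen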;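 note: yeast exposed to compound for one week at 30 degrees C before staining; 100% = mean of all compound wells on the same plate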). The note with it: S. cerevisiae aging, superoxide DHE fluorescence; at 10 µM; stronger effect = lower value.
For experiment [9], the target named is Beta-adrenergic receptor kinase 1 (Homo sapiens) (UniProt P25098). The experiment can be described thus: GRK2 binders displacing RNA aptamer, biochemical, validation, human GRK2, bead flow cytometry (AID 488806;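 active = aptamer binding inhibition above 30%, about 3 SD of noise from non-fluorescent compounds; inactive = inhibition at or below 30%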). To be noted: bead-bound GRK2, FAM-aptamer displacement, at 10 µM, stronger effect = higher value.
Experiment [10] addresses Beta-2 adrenergic receptor (Homo sapiens) (UniProt P07550). The experiment can be described thus: agonist-induced loss of surface beta2AR – cell-based, FAP fluorogen, flow cytometry, validation set, pilot screen (AID 504459;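 active = percent response above 42, roughly 3 SD of non-fluorescent test compounds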;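 note: agonist-driven loss of surface beta2AR via internalization measured by FAP dye flow cytometry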). To be noted: Am2.2-beta2AR cells, at 10 µM, stronger effect = higher value.
Experiment [11] addresses AP-2 complex subunit beta (Homo sapiens) (UniProt P63010). The experiment can be described thus: beta-arrestin/AP2 interaction blockers – biochemical, validation set, GST-AP2 beads, flow cytometry, pilot screen (AID 504541;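 active = inhibition above 54%, about 3 SD of non-fluorescent compounds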;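 note: AP2 carries R879A mutation and is captured from E. coli lysate; bead-bound FITC arrestin peptide fluorescence measuring arrestin peptide binding to AP2; 0% = DMSO wells and 100% = excess unlabeled arrestin peptide control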). The note with it: FITC arrestin peptide, at 10 µM, stronger effect = higher value.
The nature of experiment [12]: cytosolic pH regulators acting via V-ATPase – S. cerevisiae, pHLuorin, HTS validation (AID 504600; in the data active = response above about 15%;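 note: plate controls were DMSO for no effect and reference compound for full effect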). The note with it: V-ATPase proton transport, at 10 µM, stronger effect = higher value.
Experiment [13] relates to anti-desmoglein-3 scFv antibody binding to human DSG3. Put plainly: blockers of pathogenic pemphigus antibody–desmoglein-3 binding – biochemical, validation compound set, bead-based, flow cytometry, pilot screen (AID 588368;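 active = binding below the plate cutoff, the plate median minus 3 SD, with a reading above zero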;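 note: signal is the median channel fluorescence of bead-bound GFP antibody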). The note with it: Protein G beads, DSG3-Fc, scFv-GFP binding, at 10 µM, stronger effect = lower value.
The subject of experiment [14] is Botulinum neurotoxin type F light chain protease (Clostridium botulinum). Put plainly: Clostridium botulinum type F light chain protease inhibitors, microsphere substrate cleavage, validation (AID 588459). To be noted: multiplex microsphere protease substrate cleavage assay, flow cytometry; at 10 µM; stronger effect = higher value.
For experiment [15], the target named is Botulinum neurotoxin type A (Clostridium botulinum) (UniProt P0DPI0). Put plainly: BoNT/A light chain protease inhibitors, biochemical, multiplex microsphere flow cytometry, validation set (AID 588460). The note with it: at 10 µM, stronger effect = higher value.
Experiment [16] addresses Lethal factor (Bacillus anthracis) (UniProt P15917). Put plainly: Bacillus anthracis lethal factor inhibition, microsphere flow cytometry protease assay, validation at 10 µM (AID 588461). To be noted: multiplex microsphere protease cleavage assay, stronger effect = higher value.
The nature of experiment [17]: Nile Red efflux blockade in pump-expressing yeast – validation compound set, multiplex, phenotypic, pilot screen (AID 588506;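 active = efflux inhibition above 0.42, the validation set average plus 4 SD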;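 note: Nile Red retained in cells so higher fluorescence means more efflux inhibition; 0 = negative control wells and 1 = enniatin B 25 µM full block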). The note with it: S. cerevisiae pump-expressing triplex, Nile Red efflux flow cytometry; at 10 µM; stronger effect = higher value.
Experiment [18] deals with ATP-binding cassette sub-family B member 6 (Homo sapiens) (UniProt Q9NP58). The experiment can be described thus: blockers of ABCB6-driven porphyrin uptake – K562-ABCB6 cells, flow cytometry, validation set, pilot screen (AID 588550;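 active = inhibition above the screen-wide mean plus 3 SD, about 51%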;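 note: 0% = DMSO wells and 100% = benzethonium chloride 70 µM positive control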). The note with it: K562-ABCB6 porphyrin accumulation, 1 h, at 10 µM, stronger effect = higher value.
The nature of experiment [19]: AML differentiation inducers, ER-HoxA9 marrow cells – cell-based, GFP/MAC1 double positive, flow cytometry, validation set, primary screen (AID 588685;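 active = differentiation response of at least 50%, scaled between solvent and reference control, from cells with both markers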;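 note: compound exposure lasts four days before antibody staining and flow analysis; 0% = DMSO wells and 100% = 5 µM fulvestrant positive control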). To be noted: stronger effect = higher value.

Sequence of Beta-2 adrenergic receptor (Homo sapiens) (P07550 whole entry, looked up): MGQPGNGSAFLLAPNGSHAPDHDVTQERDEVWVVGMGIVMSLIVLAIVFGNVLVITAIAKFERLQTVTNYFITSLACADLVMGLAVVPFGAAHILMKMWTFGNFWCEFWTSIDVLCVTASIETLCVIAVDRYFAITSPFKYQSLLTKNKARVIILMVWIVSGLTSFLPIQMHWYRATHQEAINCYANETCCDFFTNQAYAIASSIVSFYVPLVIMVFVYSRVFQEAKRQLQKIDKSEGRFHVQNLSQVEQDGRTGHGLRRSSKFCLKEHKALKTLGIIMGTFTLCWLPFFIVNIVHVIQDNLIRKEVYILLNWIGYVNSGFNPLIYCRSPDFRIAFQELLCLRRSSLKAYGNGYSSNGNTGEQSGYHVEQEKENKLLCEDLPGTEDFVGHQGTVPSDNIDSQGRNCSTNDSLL
Sequence of Botulinum neurotoxin type A (Clostridium botulinum) (P0DPI0 whole entry, looked up): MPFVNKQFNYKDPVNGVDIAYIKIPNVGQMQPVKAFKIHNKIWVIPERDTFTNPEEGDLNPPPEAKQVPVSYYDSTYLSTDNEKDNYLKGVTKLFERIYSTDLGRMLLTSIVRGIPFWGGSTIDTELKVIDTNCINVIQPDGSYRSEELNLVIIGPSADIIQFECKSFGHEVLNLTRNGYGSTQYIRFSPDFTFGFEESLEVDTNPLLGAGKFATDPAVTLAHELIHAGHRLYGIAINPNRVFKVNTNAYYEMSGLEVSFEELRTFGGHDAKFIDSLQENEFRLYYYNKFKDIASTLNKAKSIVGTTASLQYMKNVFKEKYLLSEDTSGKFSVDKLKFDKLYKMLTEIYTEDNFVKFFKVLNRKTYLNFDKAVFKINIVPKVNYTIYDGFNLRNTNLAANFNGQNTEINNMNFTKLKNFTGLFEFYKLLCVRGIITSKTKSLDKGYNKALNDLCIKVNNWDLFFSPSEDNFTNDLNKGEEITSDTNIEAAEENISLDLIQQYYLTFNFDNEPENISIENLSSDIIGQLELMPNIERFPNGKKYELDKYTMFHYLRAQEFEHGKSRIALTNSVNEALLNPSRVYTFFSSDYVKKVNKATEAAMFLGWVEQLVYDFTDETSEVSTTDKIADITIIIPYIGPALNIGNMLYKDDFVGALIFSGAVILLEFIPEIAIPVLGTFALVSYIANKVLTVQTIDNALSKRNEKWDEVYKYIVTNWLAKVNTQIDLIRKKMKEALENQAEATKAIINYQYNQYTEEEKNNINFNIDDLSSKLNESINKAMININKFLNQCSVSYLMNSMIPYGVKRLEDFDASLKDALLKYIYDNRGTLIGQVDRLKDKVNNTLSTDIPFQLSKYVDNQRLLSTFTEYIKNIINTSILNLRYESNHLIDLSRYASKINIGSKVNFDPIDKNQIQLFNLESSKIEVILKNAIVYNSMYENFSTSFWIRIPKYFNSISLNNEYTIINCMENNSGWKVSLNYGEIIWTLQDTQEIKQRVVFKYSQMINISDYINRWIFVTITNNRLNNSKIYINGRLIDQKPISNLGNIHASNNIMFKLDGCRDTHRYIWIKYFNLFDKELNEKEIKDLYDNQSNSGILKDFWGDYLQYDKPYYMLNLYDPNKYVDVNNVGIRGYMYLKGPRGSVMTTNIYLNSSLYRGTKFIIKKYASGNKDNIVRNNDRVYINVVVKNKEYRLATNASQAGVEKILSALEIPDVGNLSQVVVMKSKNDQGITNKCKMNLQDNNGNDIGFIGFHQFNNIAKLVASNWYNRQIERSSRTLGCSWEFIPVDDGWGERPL
Sequence of Beta-adrenergic receptor kinase 1 (Homo sapiens) (P25098 whole entry, looked up): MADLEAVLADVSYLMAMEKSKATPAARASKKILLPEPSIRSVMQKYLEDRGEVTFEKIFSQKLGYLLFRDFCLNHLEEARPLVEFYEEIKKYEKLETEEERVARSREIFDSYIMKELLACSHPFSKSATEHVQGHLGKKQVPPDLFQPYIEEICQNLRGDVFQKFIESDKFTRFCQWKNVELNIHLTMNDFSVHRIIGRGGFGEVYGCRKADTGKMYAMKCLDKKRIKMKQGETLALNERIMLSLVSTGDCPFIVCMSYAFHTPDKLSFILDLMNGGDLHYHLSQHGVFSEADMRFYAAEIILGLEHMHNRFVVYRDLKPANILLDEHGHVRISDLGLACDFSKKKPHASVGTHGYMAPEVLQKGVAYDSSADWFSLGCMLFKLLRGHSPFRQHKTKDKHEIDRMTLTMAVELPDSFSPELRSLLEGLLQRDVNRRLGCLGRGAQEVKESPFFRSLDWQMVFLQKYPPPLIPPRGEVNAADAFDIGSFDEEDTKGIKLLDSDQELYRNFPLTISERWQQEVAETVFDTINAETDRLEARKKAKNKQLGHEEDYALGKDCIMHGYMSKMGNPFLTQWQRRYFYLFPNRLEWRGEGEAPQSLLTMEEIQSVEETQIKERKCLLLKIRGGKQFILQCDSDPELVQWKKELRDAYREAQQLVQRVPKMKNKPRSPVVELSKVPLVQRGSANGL
Sequence of ATP-binding cassette sub-family B member 6 (Homo sapiens) (Q9NP58 whole entry, looked up): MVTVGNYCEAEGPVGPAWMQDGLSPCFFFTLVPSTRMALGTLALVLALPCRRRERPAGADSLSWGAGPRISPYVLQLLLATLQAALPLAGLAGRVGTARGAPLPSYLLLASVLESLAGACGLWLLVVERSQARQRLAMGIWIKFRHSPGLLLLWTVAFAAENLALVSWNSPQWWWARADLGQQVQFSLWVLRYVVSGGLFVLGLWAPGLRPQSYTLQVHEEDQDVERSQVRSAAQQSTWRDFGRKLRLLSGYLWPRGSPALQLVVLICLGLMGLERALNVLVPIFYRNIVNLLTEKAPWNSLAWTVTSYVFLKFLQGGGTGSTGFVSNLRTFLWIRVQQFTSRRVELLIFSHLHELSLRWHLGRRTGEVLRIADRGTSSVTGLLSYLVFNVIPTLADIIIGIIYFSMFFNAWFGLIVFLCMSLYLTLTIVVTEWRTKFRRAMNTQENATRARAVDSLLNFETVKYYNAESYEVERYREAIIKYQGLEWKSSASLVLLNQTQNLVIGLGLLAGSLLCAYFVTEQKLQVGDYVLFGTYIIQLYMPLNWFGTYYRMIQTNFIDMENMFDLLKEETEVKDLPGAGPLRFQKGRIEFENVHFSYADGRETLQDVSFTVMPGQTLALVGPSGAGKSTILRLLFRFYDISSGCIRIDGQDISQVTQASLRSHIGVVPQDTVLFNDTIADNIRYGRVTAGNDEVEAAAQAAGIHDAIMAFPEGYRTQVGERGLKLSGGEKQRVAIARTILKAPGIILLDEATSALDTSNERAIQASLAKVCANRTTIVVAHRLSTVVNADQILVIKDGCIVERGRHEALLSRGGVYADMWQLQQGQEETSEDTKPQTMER
Sequence of AP-2 complex subunit beta (Homo sapiens) (P63010 whole entry, looked up, one chain of several): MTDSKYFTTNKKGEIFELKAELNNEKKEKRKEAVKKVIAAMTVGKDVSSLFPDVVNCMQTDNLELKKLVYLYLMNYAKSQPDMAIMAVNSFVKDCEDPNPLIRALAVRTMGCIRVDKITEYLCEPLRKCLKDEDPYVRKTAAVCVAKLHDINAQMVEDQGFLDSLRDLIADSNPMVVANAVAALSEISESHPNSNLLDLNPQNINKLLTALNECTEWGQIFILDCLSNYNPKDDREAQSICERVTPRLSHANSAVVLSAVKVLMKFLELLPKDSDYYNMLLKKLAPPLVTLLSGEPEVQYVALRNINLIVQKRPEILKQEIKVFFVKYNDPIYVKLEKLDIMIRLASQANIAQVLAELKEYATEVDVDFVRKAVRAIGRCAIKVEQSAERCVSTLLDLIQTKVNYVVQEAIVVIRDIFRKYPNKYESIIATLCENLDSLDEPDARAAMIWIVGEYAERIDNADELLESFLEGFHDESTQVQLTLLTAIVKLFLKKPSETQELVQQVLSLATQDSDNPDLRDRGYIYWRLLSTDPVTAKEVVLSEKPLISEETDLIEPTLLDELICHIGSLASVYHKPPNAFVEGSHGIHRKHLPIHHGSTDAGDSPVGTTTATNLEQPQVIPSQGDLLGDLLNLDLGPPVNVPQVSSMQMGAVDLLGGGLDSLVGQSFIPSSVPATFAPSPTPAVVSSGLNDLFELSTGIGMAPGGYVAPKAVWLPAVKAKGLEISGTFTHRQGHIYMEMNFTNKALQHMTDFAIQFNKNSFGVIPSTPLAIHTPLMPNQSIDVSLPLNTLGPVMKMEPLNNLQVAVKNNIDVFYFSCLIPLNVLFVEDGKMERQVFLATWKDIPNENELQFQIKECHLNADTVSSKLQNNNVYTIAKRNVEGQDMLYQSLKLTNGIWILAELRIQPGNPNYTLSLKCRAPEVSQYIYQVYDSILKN
Sequence of Lethal factor (Bacillus anthracis) (P15917 whole entry, looked up): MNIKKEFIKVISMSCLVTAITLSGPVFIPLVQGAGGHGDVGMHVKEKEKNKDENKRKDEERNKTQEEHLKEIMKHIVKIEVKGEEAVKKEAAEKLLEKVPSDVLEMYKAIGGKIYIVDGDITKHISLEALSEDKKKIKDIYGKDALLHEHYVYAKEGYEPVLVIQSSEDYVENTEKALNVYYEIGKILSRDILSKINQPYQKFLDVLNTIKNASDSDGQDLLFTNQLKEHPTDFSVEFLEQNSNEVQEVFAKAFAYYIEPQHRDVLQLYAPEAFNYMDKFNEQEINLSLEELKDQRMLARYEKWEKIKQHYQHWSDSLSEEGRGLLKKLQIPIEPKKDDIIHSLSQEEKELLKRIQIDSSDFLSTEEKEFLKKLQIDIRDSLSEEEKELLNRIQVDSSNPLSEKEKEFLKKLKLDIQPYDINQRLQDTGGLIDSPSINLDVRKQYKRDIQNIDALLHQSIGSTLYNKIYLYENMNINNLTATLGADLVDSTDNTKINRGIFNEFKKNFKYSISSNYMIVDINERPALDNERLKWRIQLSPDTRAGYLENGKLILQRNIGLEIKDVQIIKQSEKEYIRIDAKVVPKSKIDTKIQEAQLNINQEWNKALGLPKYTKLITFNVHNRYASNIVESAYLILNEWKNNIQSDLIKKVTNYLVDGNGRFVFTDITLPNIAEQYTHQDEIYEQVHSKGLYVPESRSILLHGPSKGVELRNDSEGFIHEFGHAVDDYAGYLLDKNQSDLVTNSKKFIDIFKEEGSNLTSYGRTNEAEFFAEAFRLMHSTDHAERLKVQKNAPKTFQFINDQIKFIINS

Turning to `CC12CC[C@H]3[C@@H](CCC4(O)C[C@H](O)CCC34/C=N/NC(=O)Cc3ccccc3)C1(O)CCC2C1=CC(=O)OC1` (some centres undefined), the percent of DMSO control GFP in experiment [1] was 103% (inactive). Moreover, the GFP response vs DMSO in experiment [2] was 101% (inactive); in experiment [4], 92% (inactive). In addition, the percent response of DMSO control in [3] is 115% (inactive). Also, the GFP response, % of DMSO in experiment [5] was 107% (inactive). The same compound had a double positive events in experiment [6] of 65.3%. Moreover, in experiment [6], the vesicle binding response was 204% (inactive). For the same compound, the inhibition was 1.62% (inactive) in [7]; -3.69% (inactive) in experiment [11]; 3.5% (inactive) in [14]; -0.2% (inactive) in [15]; 3.2% (inactive) in experiment [16]; 5% (inactive) in experiment [18]. In [8], the superoxide response (% of plate) is 111% (inactive). For the same compound, the aptamer binding inhibition in experiment [9] was 1% (inactive). In addition, the response in experiment [10] is -5.5% (inactive); in experiment [12], 1.22% (inactive). Moreover, in experiment [13], the binding (% of control) was 95% (inactive). In addition, in [17], the efflux inhibition (fraction of control) is 0.08 (inactive). Also, the differentiation response in experiment [19] was 0.24% (inactive).
With `C[C@]12CCC(=O)C=C1CC[C@@H]1[C@@H]2CC[C@]2(C)C(=O)CC[C@@H]12`, the percent of DMSO control GFP in experiment [1] was 97.6% (inactive). For the same compound, the GFP response vs DMSO in [2] was 95.1% (inactive); in [4], 106% (inactive). In experiment [3], the percent response of DMSO control is 80.3% (inactive). Further, the GFP response, % of DMSO in experiment [5] is 84.2% (inactive). In [6], the double positive events is 66.1%. Besides, the vesicle binding response in [6] was 210% (inactive). Further, the inhibition was 1.62% (inactive) in [7]; -7.92% (inactive) in experiment [11]; -2.7% (inactive) in experiment [14]; -2.1% (inactive) in experiment [15]; -3.5% (inactive) in experiment [16]; 9% (inactive) in [18]. In experiment [9], the aptamer binding inhibition is 1% (inactive). The response in experiment [10] is -0.98% (inactive); in experiment [12], -1.25% (inactive). In addition, in experiment [13], the binding (% of control) was 99.8% (inactive). For the same compound, the efflux inhibition (fraction of control) in experiment [17] was 0.05 (inactive). The differentiation response in experiment [19] is 11% (inactive).
Consider `Nc1ccncc1`, for which, in experiment [1], the percent of DMSO control GFP is 97.9% (inactive). Also, the GFP response vs DMSO is 119% (inactive) in experiment [2] and 77.6% (inactive) in experiment [4]. For the same compound, the percent response of DMSO control in experiment [3] is 111% (inactive). For the same compound, in [5], the GFP response, % of DMSO is 99.6% (inactive). Besides, in experiment [6], the double positive events amounted to 61%. Further, the vesicle binding response in experiment [6] was 218% (inactive). Besides, the inhibition is -0.33% (inactive) in experiment [7]; -14.8% (inactive) in experiment [11]; 2.4% (inactive) in [14]; -0.4% (inactive) in experiment [15]; -3% (inactive) in experiment [16]; 13% (inactive) in [18]. Besides, the superoxide response (% of plate) in experiment [8] was 94.5% (inactive). Also, the aptamer binding inhibition in [9] was 1% (inactive). Besides, the results for the response in experiment [10] and in experiment [12] were -11.6% (inactive) and -2.33% (inactive), respectively. Moreover, the binding (% of control) in experiment [13] was 108% (inactive). For the same compound, the efflux inhibition (fraction of control) in experiment [17] was -0.02 (inactive). In addition, the differentiation response in [19] is 4.09% (inactive).

The term inhibition denotes the relative decrease from the control value, in per cent.
